Results from PMC4336329 (PLoS ONE, 2015).
About 14,000 (4.5%) of roughly 310,000 compounds showed an effect of 50% or more. Effects have a minus sign here. Only a selection was taken, and strong results are over-represented in it overall.

molecular target: human ether-à-go-go-related gene (hERG) potassium channel (human, UniProt Q12809); assay: primary screen, population patch clamp on CHO cells stably expressing hERG; higher = less effect of the substance
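Also: peak tail current of the secondary pulse compared with the same well before compound.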

human ether-à-go-go-related gene (hERG) potassium channel, sequence (Q12809 whole entry, looked up): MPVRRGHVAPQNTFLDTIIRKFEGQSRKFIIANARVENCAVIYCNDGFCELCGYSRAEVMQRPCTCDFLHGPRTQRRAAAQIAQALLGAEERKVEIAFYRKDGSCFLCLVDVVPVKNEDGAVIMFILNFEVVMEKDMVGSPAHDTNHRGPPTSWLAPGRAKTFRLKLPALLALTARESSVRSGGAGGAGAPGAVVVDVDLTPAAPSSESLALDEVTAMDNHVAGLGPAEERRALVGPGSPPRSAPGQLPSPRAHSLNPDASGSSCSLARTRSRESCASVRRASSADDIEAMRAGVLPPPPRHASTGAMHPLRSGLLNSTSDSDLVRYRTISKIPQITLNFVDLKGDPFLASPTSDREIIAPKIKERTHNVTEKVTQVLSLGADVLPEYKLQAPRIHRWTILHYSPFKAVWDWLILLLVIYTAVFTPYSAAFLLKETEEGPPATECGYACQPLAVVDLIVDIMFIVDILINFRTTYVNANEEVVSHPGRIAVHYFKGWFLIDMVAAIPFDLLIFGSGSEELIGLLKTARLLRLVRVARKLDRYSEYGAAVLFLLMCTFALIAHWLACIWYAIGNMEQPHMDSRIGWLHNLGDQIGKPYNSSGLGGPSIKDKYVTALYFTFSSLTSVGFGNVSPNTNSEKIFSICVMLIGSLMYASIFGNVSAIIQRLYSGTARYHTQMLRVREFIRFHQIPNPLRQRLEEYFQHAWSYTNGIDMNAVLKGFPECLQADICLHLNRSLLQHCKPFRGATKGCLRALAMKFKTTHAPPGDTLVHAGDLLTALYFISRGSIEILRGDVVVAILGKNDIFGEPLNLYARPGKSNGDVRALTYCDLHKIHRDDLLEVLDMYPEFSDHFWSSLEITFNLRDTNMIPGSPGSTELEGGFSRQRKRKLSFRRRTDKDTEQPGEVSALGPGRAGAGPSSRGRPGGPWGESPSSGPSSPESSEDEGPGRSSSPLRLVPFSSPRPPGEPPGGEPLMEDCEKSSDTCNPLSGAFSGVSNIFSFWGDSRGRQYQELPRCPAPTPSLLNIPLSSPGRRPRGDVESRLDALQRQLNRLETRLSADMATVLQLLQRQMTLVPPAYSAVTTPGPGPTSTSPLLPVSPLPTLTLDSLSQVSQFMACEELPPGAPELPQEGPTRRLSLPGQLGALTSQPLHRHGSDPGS

Structure (SMILES)	hERG current change (%, negative = inhibition) at 10uM [%]
CCCc1[nH]nc2c1C(c1ccc(O)c(OC)c1)C(C#N)=C(N)O2 (stereo not drawn)	-31.9
CSCCC(NC(=O)c1ccccc1)C(=O)N(C)CC(=O)Nc1ccc(N2CCOCC2)cc1 (stereo not drawn)	5.72
Nc1nc(Nc2ccccc2)nc(NC2CCCCC2)c1[N+](=O)[O-]	18.9
Cn1c(SCC(=O)N2CCN(Cc3ccccc3)CC2)nnc1-c1ccncc1	-2.39
CCCC1(C(=O)OC)NC(c2ccc(OC)c(OC)c2)C2C(=O)N(c3ccc4c(c3)OCO4)C(=O)C21 (stereo not drawn)	16.7
COc1ccccc1CNS(=O)(=O)c1ccc(Cl)s1	-6.4
COc1ccc(N(CC(=O)NC2CCCCC2)C(=O)CCCC(=O)Nc2ccccn2)cc1	-65.9
CN(C)CCNC(=O)c1cccc(NS(=O)(=O)c2ccc(Cl)c(Cl)c2)c1	0.919
O=C(NCc1ccco1)c1ccccc1	8.8
Cc1ccc(S(=O)(=O)N2CCN(c3ccccn3)CC2)cc1	4.96
CCOC(=O)C1CCN(CC(=O)Nc2c(C(=O)OC)[nH]c3ccc(Cl)cc23)CC1	-15
CCOc1ccccc1C(=O)N(C)CC(=O)Nc1ccc(OC)cc1	12
COC(=O)c1ccc(OC(C)C(=O)c2ccc(C)cc2)cc1 (stereo not drawn)	-21.5
O=C(Nc1ccc2c(c1)OCCO2)c1ccc(Br)cc1	-3.81
O=C(CSc1nncn1-c1ccccc1)N1CCCC1	2.66
COc1ccccc1NS(=O)(=O)NC(=O)c1cn(C)c2ccccc12	16.8
CC[n+]1cccc(-c2nc3ccccc3s2)c1.[I-]	-0.683
COc1ccc(S(=O)(=O)Nc2nc3ccccc3nc2NCC2CCCO2)cc1 (stereo not drawn)	5.29
CCOc1ccc(N=Cc2c(O)n(-c3ccc(C)c(C)c3)c(=O)[nH]c2=O)cc1	-1.8
COc1ccc(C)cc1NC(=O)NC1CCCCCCC1	21
CN(C)CCCN(C(=O)c1ccc([N+](=O)[O-])o1)c1nc2cc3c(cc2s1)OCO3.Cl	-71.8

Structure (SMILES)	hERG current change (%, negative = inhibition) at 10uM [%]
CC(NC(=O)c1ccc2c(c1)OCO2)C(c1cccs1)N1CCN(c2ccccc2)CC1 (stereo not drawn)	3.68
CCn1ccnc1CNCc1cn(-c2cc(C)ccc2C)nc1-c1ccccc1	-69.3
O=C(NCC(c1ccco1)N1CCCC1)c1cc2cc(Cl)ccc2o1 (stereo not drawn)	-67.7
Nc1nc(Nc2ccccc2F)nc(N2CCOCC2)c1[N+](=O)[O-]	4.6
CCCN(CCC)C(=O)CCSCCC(=O)N(CCC)CCC	14.5
OCCC1CN(Cc2cccnc2)CCN1CCc1ccccc1 (stereo not drawn)	-34.8
Cc1ccccc1N1CCN(S(=O)(=O)c2ccc3ccccc3c2)CC1	9.64
COc1cc(C(C)=O)ccc1OCC(O)CN1CCN(c2ccc(C)cc2C)CC1 (stereo not drawn)	-58.3
CC(C)(C)c1[nH]nc2c1C(C1C=CCCC1)C(C#N)=C(N)O2 (stereo not drawn)	-11
c1cc(CNCCc2ccc3c(c2)OCO3)ccn1	18.3
CCCCCCCCCC(=O)N[C@H](CN1CCOCC1)[C@H](O)c1ccccc1.Cl	-16.6
c1ccc(-c2ccc(SCc3cccnc3)nn2)nc1	8.9
O=C1c2ccccc2C(=O)N1CCCCN(C(=O)c1ccc([N+](=O)[O-])cc1)c1ccc(Cl)cc1	-3.93
CN(Cc1ccccc1)C(=O)c1[nH]cnc1C(=O)NCC(=O)OC(C)(C)C	10.4
CCN(CC)CCNC(=O)C1c2ccccc2C(=O)N(C)C1c1cn(C)c2ccccc12 (stereo not drawn)	-19.5
Cc1cccc(CC2CC(=O)N(c3ccc([N+](=O)[O-])cc3)C2=O)c1 (stereo not drawn)	-53.3
S=c1[nH]nc(COc2ccccc2)n1/N=C/c1ccc(Cl)cc1	22.4
Cc1ccc(-n2cc(CN3CCC(O)(c4ccccn4)CC3)c(-c3ccc(F)cc3)n2)cc1	-56.7
CCC(=O)N1CCN(c2ccc(NC(=O)c3ccc4c(c3)OCO4)cc2)CC1	-0.905
CC(=O)c1ccc(OCC(O)COc2ccc(C(C)=O)cc2)cc1	-11.3
CC(=O)c1c(N2CCN(Cc3ccccc3)CC2)[nH]c(-c2ccccc2)nc1=S	2.17

Structure (SMILES)	hERG current change (%, negative = inhibition) at 10uM [%]
O=C(NCc1ccco1)C12CN(Cc3ccccc3)CC1C(c1cccc([N+](=O)[O-])c1)=NO2 (stereo not drawn)	-46.6
Cc1ccc(S(=O)(=O)NCC(=O)NCC(=O)OC(C(=O)NC(N)=O)C(C)C)cc1C (stereo not drawn)	8.86
CCc1ccc(NC(=O)[C@H](NC(=O)[C@@H]2Cc3ccccc3CN2)c2ccccc2)cc1	-55
COc1cc2c(cc1OC)C(C1C(=O)CCCC1=O)N(C(=O)CCl)CC2 (stereo not drawn)	14.1
Fc1ccc2c(-c3cccc(C(F)(F)F)c3)c(-c3ccccc3)ncc2c1	14.1
Cc1ccc(C)c(-n2cc(CN3CCCN(C=O)CC3)c(-c3ccccc3)n2)c1	-31.9
Cc1cc(C)n(-c2nncn2/N=C/c2ccccc2F)n1	3.06
Cc1ccc(NC(=O)C(C)Sc2nnc(C)n2C2CC2)cc1S(=O)(=O)N1CCOCC1 (stereo not drawn)	-13.9
NC(=O)NC(CC(=O)N1CCc2ccccc2C1)c1ccc(Cl)cc1 (stereo not drawn)	2.09
Cc1onc(-c2ccccc2)c1CNS(=O)(=O)c1cccc(Cl)c1	-7.19
CCSc1nsc(NC(=O)Nc2cccc(C(C)=O)c2)n1	10.5
COc1ccc(-n2c(SCC(=O)NNC(=O)c3ccccc3C)nnc2-c2ccncc2)cc1	-7.21
COc1cc(NC(=O)C2CC(c3cccc(Br)c3)=NO2)cc(OC)c1OC (stereo not drawn)	-11.6
Cc1ccc(C(=O)NC(C)c2ccc(-n3ccnc3)cc2)o1 (stereo not drawn)	-37.4
CCN1CCN(C(c2ccccc2F)c2nnnn2Cc2ccc3c(c2)OCO3)CC1.Cl (stereo not drawn)	-37.6
CC(CNC(=O)c1cccs1)c1ccc([N+](=O)[O-])cc1 (stereo not drawn)	4.3
COc1ccc(-c2csc(NC(=O)CN3C(=O)CCC3=O)n2)cc1OC	11.4
COc1ccc(C2(c3ccc(OC)cc3)NC(=O)N(CC(=O)Nc3ccccc3)C2=O)cc1	28.6
Cc1ccc(C)c(NS(=O)(=O)c2ccc(NC(=O)CSc3ccc(Cl)cc3)cc2)c1	17.8
CCN(CC)CCCOc1ccc(Cl)c(Cl)c1	-60.5
Nc1ccc(Oc2ccc([N+](=O)[O-])cc2[N+](=O)[O-])cc1	-37.7

Structure (SMILES)	hERG current change (%, negative = inhibition) at 10uM [%]
CCCCOc1ccc(NC(=O)CN2CCN(Cc3ccccc3)CC2)cc1	-49.4
O=C(c1ccc(OC2CCN(C/C=C/c3ccc(F)cc3)CC2)cc1)N1CCCCC1	-64.9
CC(=O)c1c(N)n(C)c(=O)n(C)c1=O	-4.24
CCCCn1c(-c2csc(CCC)c2)n[nH]c1=S	14.8
Br.N=c1n(CCN2CCOCC2)c2ccccc2n1CC(=O)c1ccc(Cl)c(Cl)c1	-73.2
N#Cc1ccc(CN2CCN(C(=O)c3ccccc3)CC2)c(Cl)c1	-33.2
CC(C)(C)C1CCC(C(=O)Nc2nccs2)CC1 (stereo not drawn)	9.99
CCCCc1cc(=O)oc2c(CN(C)C)c(O)c(Cl)cc12	-1.34
Cc1cccc(NC(=O)NCC2CC2)c1	4.74
Fc1ccc(NC(=S)N2CCN(C/C=C/c3ccccc3)CC2)c(F)c1	-25.8
COc1cc(C(C)=O)ccc1OCC(O)CN1CCN(c2c(C)cccc2C)CC1 (stereo not drawn)	-60.3
COC(=O)c1sccc1NC(=O)c1csc2c1CCCC2	-10.9
O=C1CC2(CCN(C(=O)c3ccccc3F)CC2)Oc2ccccc21	-73.2
Cl.OC(COCC1COc2ccccc2O1)CN1CCN(c2ccccc2)CC1 (stereo not drawn)	-64.1
Cc1ccc2[nH]c3c(=O)n(CCCN4CCOCC4)cnc3c2c1	-17.8
CCc1ccc(NC(=O)C(=O)N/N=C(\C)CC(=O)Nc2ccccn2)cc1	-8.33
C=CCOc1ccccc1CNCCc1ccc(S(N)(=O)=O)cc1.Cl	-37.2
COc1ccc(C(=O)N/C(=C\c2ccccc2)C(=O)N2CCOCC2)cc1	-8.27
COc1cccc(N2C(=O)CN(Cc3ccc(OC)c(OC)c3)C2=S)c1	17
O=[N+]([O-])c1ccc(Cc2nnc(-c3ccc(F)cc3)o2)cc1	-57.2
Cc1ccc2c(c1)nnn2C1CCN(CC(=O)Nc2ccc3c(c2)OCCO3)CC1	-55.5
